The text below walks through data of PubChem BioAssay (NCI).

“And” between values parts separate entries of the source, which are not always exact repeats. Equal entries are not always repeated. About 79,000 compounds went through this panel and 15% of them were active in at least one assay; those are over-represented in the sample as a whole. A number with no mark means an inactive call. The source made the active and inactive calls. No stated cut-off is given here; in the data, active means growth inhibition above about 70%; inactive means the rest.

One assay can be described thus: NCI Yeast Anticancer Drug Screen. Data for the cln2 rad14 strain (AID 165).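 Further: 0% = growth equal to vehicle treated cultures.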 The note with it: S. cerevisiae cln2 rad14 strain, at 50.0 µM, hits give high values. The method, boiled down: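 Yeast carrying cln2 and rad14 alterations (cell cycle control and DNA damage repair) were exposed to compounds. Growth inhibition was measured against vehicle-treated controls.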
Take `C[N+](C)(C)CC1CCCCCCCCCCC1=O` (configuration not stated): the growth inhibition was 7.75%.

For the compound `O=C1CC(c2ccccc2)n2cccc21` (configuration not stated), the growth inhibition was 24.8%.

Consider `c1ccc(-c2ccc([As](c3ccccc3)c3ccccc3)cc2)cc1`, for which the growth inhibition is 3.85%.

`NC(Cc1cc([N+](=O)[O-])ccc1CN(CCCl)CCCl)C(=O)O` (configuration not stated): the growth inhibition was 19.5%.

On to `CSCC(NP1(=O)SC(NN=C(C)C)=NC1(C)C)C(=O)O` (configuration not stated), for which the growth inhibition is 20.3%.

As for `N#C[CH2][Sn]([I])([c]1ccccc1)[c]1ccccc1`, the growth inhibition was 72% (active).

Regarding `COc1ccc(CC(N)c2ccccc2)cc1` (configuration not stated), the growth inhibition is 10.2%.

A further assay can be described thus: NCI Yeast Anticancer Drug Screen. Data for the bub3 strain (AID 167). The note with it: S. cerevisiae bub3 mutant strain, at 50.0 µM, hits give high values. The procedure, abridged: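 In this screen, a yeast mutant lacking normal mitotic checkpoint function is challenged with compound. Relative growth versus vehicle gives the inhibition value.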
Turning to `O=C(c1ccccc1)C1C(C(=O)c2ccccc2)N1Cc1ccccc1` (configuration not stated), the growth inhibition was 27.2% and 9%.

In the case of `CCC1CN2CCc3cc(OC)c(OC)cc3C2CC1CC1c2cc(OC)c(OC)cc2CCN1C(=O)C(N)Cc1ccccc1` (configuration not stated), the growth inhibition is -5.05%.

On to `COc1cc(C(CC(C)=O)c2cc3c(cc2OC(C)=O)OCO3)cc(OC)c1OC` (configuration not stated), for which the growth inhibition was 10.8%.

With `CN(C)NP(c1ccccc1)c1ccccc1`, the growth inhibition was -18.2%.

For the compound `OCC(O)C(O)C(O)C1C[O][Sb][O]1` (configuration not stated), the growth inhibition was -2.85%.

On to `Nc1ccc(/C=C/C(=O)Nc2ccc(S(=O)(=O)F)cc2)cc1`, for which the growth inhibition was 99% (active).

`[Cl][Hg][c]1ccccc1N=Nc1ccccc1I`: the growth inhibition is 99.3% (active).

On to `CC1CCCN(C(c2ccccc2)C(O)c2ccccc2)C1` (configuration not stated), for which the growth inhibition was 46.5%.

Take `CCN1C[C@]2(COC)[C@H](O)C[C@H](OC)[C@]34C1[C@H]([C@H](OC)[C@H]23)[C@]1(OC(C)=O)[C@H]2[C@@H](OC(=O)c3ccccc3)[C@](O)(C[C@H]24)[C@@H](OC)[C@@H]1O`: the growth inhibition is 24.9%.

For `[Cl][Tl]`, the growth inhibition was -41%.

Regarding `CCCCOP(=O)(NCCOC)OCCCC`, the growth inhibition is 5.25%.

For `CC(C)(O)C1=CC23CC(C)(C(=O)O)C4CCCCC4(C)C2CC1OO3` (configuration not stated), the growth inhibition is -10.3%.

Take `O=[Te]=O`: the growth inhibition was 5.55%.

Take `Cc1cnc2ncn(Cc3c[nH]c(=O)[nH]c3=O)c(=O)c2c1`: the growth inhibition is -18.4%.

As to `CCOP(=O)(OCC)Oc1cc(C)c(SC)c(C)c1`, the growth inhibition is 19%.

Turning to `CC(Cl)C(=O)OC(C)(C)Cl` (configuration not stated), the growth inhibition was 17%.

Take `O=C(O)CP(=O)(O)O`: the growth inhibition was -27.1% and 5.75%.

`CCOP(=O)(OCC)c1cc2cc(O)ccc2oc1=O`: the growth inhibition was -8.75%.

In the case of `C[N+](C)(C)NP(=O)(N[N+](C)(C)C)Oc1ccccc1`, the growth inhibition is 1.05%.

In the case of `OC(CN(C1CCCCC1)C1CCCCC1)c1ccc(Cl)c(Cl)c1` (configuration not stated), the growth inhibition is 35.4%.

As for `C#CC1(O)CCC(C(C)(C)C)CC1` (configuration not stated), the growth inhibition is 9.05% and 10.4% and -10.2%.

As for `CC1(C)C=C(NC(=O)N2CC2)C(C)(C)N1O`, the growth inhibition was 34.8%.

With `CC(=O)OC1(C#N)CC2OC1C1NC21` (configuration not stated), the growth inhibition is -14.7%.

In the case of `Cc1ccc(S(=O)(=O)NNP(Br)(c2ccccc2)(c2ccccc2)c2ccccc2)cc1`, the growth inhibition was 5.35%.

For `Cc1cccc(-n2c(C)nc3ccccc3c2=O)c1C`, the growth inhibition was -0.6%.

For the compound `O=c1c2ccccc2sc2c1c(N(CCCl)CCCl)cc1ccccc12`, the growth inhibition was -5.85%.

In the case of `Oc1cccc2cccnc12.[Cr]`, the growth inhibition is -16.9%.

For the compound `O=C1NC2(CCCCC2)C(=O)N1CCCCCN(CCCl)CCCl`, the growth inhibition is -9.75%.

Consider `CC1c2[nH]c3ccccc3c2CCN1C` (configuration not stated), for which the growth inhibition was -6.95%.

Regarding `CC1(C)N=C(N)N=C(N)N1c1ccc(CCCCc2ccccc2S(=O)(=O)F)c(Cl)c1`, the growth inhibition was 99.5% (active).

Take `S=c1[nH]c2ccccc2[nH]1.[Zn+2]`: the growth inhibition was -21.4%.

For `O=S1(N2CC2)=NP(N2CC2)(N2CC2)=NP(N2CC2)(N2CC2)=N1` (configuration not stated), the growth inhibition is -33%.

Take `Nc1cccc2scnc12` (tested in a mixture with another compound): the growth inhibition is -10.3%.

Regarding `C[N+](C)(C)CC1CCCCCCCCCCC1=O` (configuration not stated), the growth inhibition was -16.4%.

On to `O=C1CC(c2ccccc2)n2cccc21` (configuration not stated), for which the growth inhibition is -8.95%.

As to `c1ccc(-c2ccc([As](c3ccccc3)c3ccccc3)cc2)cc1`, the growth inhibition is 7.6%.

Consider `NC(Cc1cc([N+](=O)[O-])ccc1CN(CCCl)CCCl)C(=O)O` (configuration not stated), for which the growth inhibition was 40.1%.

For `CSCC(NP1(=O)SC(NN=C(C)C)=NC1(C)C)C(=O)O` (configuration not stated), the growth inhibition was 17.6%.

For `N#C[CH2][Sn]([I])([c]1ccccc1)[c]1ccccc1`, the growth inhibition was -0.25%.

`COc1ccc(CC(N)c2ccccc2)cc1` (configuration not stated): the growth inhibition was 12.8%.

The next assay can be described thus: NCI Yeast Anticancer Drug Screen. Data for the mlh1 rad18 strain (AID 175). As to conditions: S. cerevisiae mlh1 rad18 strain growth inhibition; at 50.0 µM; hits give high values. The method, boiled down:
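Growth inhibition of the yeast strain was measured after compound exposure and expressed relative to vehicle-treated controls. The strain carries defined defects in DNA damage repair.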
With `O=C(c1ccccc1)C1C(C(=O)c2ccccc2)N1Cc1ccccc1` (configuration not stated), the growth inhibition was -7.8% and 6.65%.

Consider `CCC1CN2CCc3cc(OC)c(OC)cc3C2CC1CC1c2cc(OC)c(OC)cc2CCN1C(=O)C(N)Cc1ccccc1` (configuration not stated), for which the growth inhibition was 8.5%.

In the case of `COc1cc(C(CC(C)=O)c2cc3c(cc2OC(C)=O)OCO3)cc(OC)c1OC` (configuration not stated), the growth inhibition was 21.9%.

`CN(C)NP(c1ccccc1)c1ccccc1`: the growth inhibition is 1.1%.

Take `OCC(O)C(O)C(O)C1C[O][Sb][O]1` (configuration not stated): the growth inhibition was 8.2%.

Consider `Nc1ccc(/C=C/C(=O)Nc2ccc(S(=O)(=O)F)cc2)cc1`, for which the growth inhibition is 95.5% (active).

On to `[Cl][Hg][c]1ccccc1N=Nc1ccccc1I`, for which the growth inhibition is 99.2% (active).

On to `CC1CCCN(C(c2ccccc2)C(O)c2ccccc2)C1` (configuration not stated), for which the growth inhibition is 7.6%.

As to `CCN1C[C@]2(COC)[C@H](O)C[C@H](OC)[C@]34C1[C@H]([C@H](OC)[C@H]23)[C@]1(OC(C)=O)[C@H]2[C@@H](OC(=O)c3ccccc3)[C@](O)(C[C@H]24)[C@@H](OC)[C@@H]1O`, the growth inhibition is -69.3%.

For `[Cl][Tl]`, the growth inhibition was -37.5%.

In the case of `CCCCOP(=O)(NCCOC)OCCCC`, the growth inhibition is 10.2%.

Take `CC(C)(O)C1=CC23CC(C)(C(=O)O)C4CCCCC4(C)C2CC1OO3` (configuration not stated): the growth inhibition was 25.4%.

For `O=[Te]=O`, the growth inhibition is 11.4%.

Turning to `Cc1cnc2ncn(Cc3c[nH]c(=O)[nH]c3=O)c(=O)c2c1`, the growth inhibition is -11.5%.

As to `CCOP(=O)(OCC)Oc1cc(C)c(SC)c(C)c1`, the growth inhibition is -16.8%.

As to `CC(Cl)C(=O)OC(C)(C)Cl` (configuration not stated), the growth inhibition is 3.05%.

On to `O=C(O)CP(=O)(O)O`, for which the growth inhibition is 1.2% and -2.65%.

As to `CCOP(=O)(OCC)c1cc2cc(O)ccc2oc1=O`, the growth inhibition was -50.7%.

With `C[N+](C)(C)NP(=O)(N[N+](C)(C)C)Oc1ccccc1`, the growth inhibition was 28.1%.

As for `OC(CN(C1CCCCC1)C1CCCCC1)c1ccc(Cl)c(Cl)c1` (configuration not stated), the growth inhibition was -28.2%.

Regarding `C#CC1(O)CCC(C(C)(C)C)CC1` (configuration not stated), the growth inhibition is -17.9% and -4.15% and 10.8%.

In the case of `CC1(C)C=C(NC(=O)N2CC2)C(C)(C)N1O`, the growth inhibition is 1.45%.

On to `CC(=O)OC1(C#N)CC2OC1C1NC21` (configuration not stated), for which the growth inhibition is -13%.

`Cc1ccc(S(=O)(=O)NNP(Br)(c2ccccc2)(c2ccccc2)c2ccccc2)cc1`: the growth inhibition was 12.4%.

Turning to `Cc1cccc(-n2c(C)nc3ccccc3c2=O)c1C`, the growth inhibition was -13.1%.

As to `O=c1c2ccccc2sc2c1c(N(CCCl)CCCl)cc1ccccc12`, the growth inhibition was 18.8%.

On to `Oc1cccc2cccnc12.[Cr]`, for which the growth inhibition was -9.65%.

For the compound `O=C1NC2(CCCCC2)C(=O)N1CCCCCN(CCCl)CCCl`, the growth inhibition is -0.3%.

As to `CC1c2[nH]c3ccccc3c2CCN1C` (configuration not stated), the growth inhibition is 12.3%.

As to `CC1(C)N=C(N)N=C(N)N1c1ccc(CCCCc2ccccc2S(=O)(=O)F)c(Cl)c1`, the growth inhibition is 99.7% (active).

For the compound `S=c1[nH]c2ccccc2[nH]1.[Zn+2]`, the growth inhibition is -5.35%.

For `O=S1(N2CC2)=NP(N2CC2)(N2CC2)=NP(N2CC2)(N2CC2)=N1` (configuration not stated), the growth inhibition is -67.1%.

`Nc1cccc2scnc12` (tested in a mixture with another compound): the growth inhibition is 19.1%.

For the compound `C[N+](C)(C)CC1CCCCCCCCCCC1=O` (configuration not stated), the growth inhibition is -9.75%.

For `O=C1CC(c2ccccc2)n2cccc21` (configuration not stated), the growth inhibition was -27.8%.

`c1ccc(-c2ccc([As](c3ccccc3)c3ccccc3)cc2)cc1`: the growth inhibition is 11.8%.

In the case of `NC(Cc1cc([N+](=O)[O-])ccc1CN(CCCl)CCCl)C(=O)O` (configuration not stated), the growth inhibition was 39.6%.

In the case of `CSCC(NP1(=O)SC(NN=C(C)C)=NC1(C)C)C(=O)O` (configuration not stated), the growth inhibition was -3.45%.

Regarding `N#C[CH2][Sn]([I])([c]1ccccc1)[c]1ccccc1`, the growth inhibition was 1.9%.

With `COc1ccc(CC(N)c2ccccc2)cc1` (configuration not stated), the growth inhibition is -3.5%.
